Records with an inconclusive call do not appear. The source made the active and inactive calls. Calls follow the shape of the full dose curve.

The nature of this test: Normal 1 Cell Viability Secondary Assay for qHTS Assay for Epigenetic Modulators. The note with it: Normal 1 bronchial epithelial viability, MTS, 4 d. From the text:
NIH Molecular Libraries Screening Centers Network [MLSCN] NIH Chemical Genomics Center [NCGC] MLSCN Grant: 1 X01 MH079860-01 Assay Provider: Elisabeth D. Martinez, University of Texas SW Medical Center NCGC Assay Overview: This secondary assay characterizes selected actives identified in the qHTS of the Locus Derepression (LDR) assay (PubChem AID 597). The LDR assay detects the derepression of a GFP reporter that is stably integrated in a region of the genome of murine c127i mammary cells that is presumably silenced. Compounds that cause derepression of the locus to express GFP are identified by enumerating GFP positive cells using a laser-scanning microplate cytometer. Selected LDR actives were assayed for killing of Normal 1, a patient-derived normal bronchial epithelial line matched to NSCLC 1, a nonsmall cell lung carcinoma line from the same patient. The Normal 1 line assays the cytoxicity of test compounds on normal lung cells. Normal 1 cell viability was measured using Cell Titer 96 AQueous One (Promega), an assay which detects the ability of metabolically active cells to reduce a tetrazolium salt substrate (MTS), into a soluble formazan product that can be measured by colorimetry.
NCGC Assay Protocol Summary Normal 1 cells were plated in 96-well flat bottom tissue culture dishes (Corning) and grown overnight at 37 C and 5% CO2, then treated with compounds, incubated 4 days, and assayed for viability using the Cell Titer 96 AQueous One kit (Promega) according to the manufacturer's protocol. Absorbance at 490 nm and 650 nm (reference) was measured by a Spectra Max (Molecular Devices). Data were normalized to the untreated control (100% viability). Each cell line was tested in one or two independent assays, each containing 4 or 8 replicates. For further details, see R.L. Johnson, W. Huang, A. Jadhav, C.P. Austin, J. Inglese, E.D. Martinez, A Quantitative High-Throughput Screen Identifies Potential Epigenetic Modulators of Gene Expression, Analytical Biochemistry (2007), doi: 10.1016/j.ab.2007.12.028
For `O=C(CSc1cccc2cccnc12)NCc1ccccc1`, the outcome was inactive.

As to `CN1C(=S)SC(c2ccccc2)N(C)C1c1ccccc1` (configuration not stated), the result was inactive.

`CC(C)C(=O)NC(c1ccco1)c1ccc2cccnc2c1O` (configuration not stated): the Potency was 9000 nM (active).

For the compound `O=Nc1ccc(O)c2ncccc12`, the Potency is 3000 nM (active).

With `CC(C)C(=O)NC(c1ccc(N(C)C)cc1)c1ccc2cccnc2c1O` (configuration not stated), the Potency is 6000 nM (active).

As for `CC(C)C(=O)NC(c1ccco1)c1cc([N+](=O)[O-])c2cccnc2c1O` (configuration not stated), the Potency was 800 nM (active).

In the case of `CC(/C=C/C(=O)NO)=C\[C@@H](C)C(=O)c1ccc(N(C)C)cc1`, the Potency was 200 nM (active).
